Our source for the growth values is PubChem BioAssay (NCI).

Structures are written as SMILES. Several values for one entry are separate records, joined by “and”; a condition that tells them apart may be missing. Equal values may be shown once. This is part of a sample that, as a whole, favours compounds with a hit. Of some 83,000 tested, about 20% had one in any assay.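 Values shown are percent growth following 48 h exposure of cells in 96-well plates to a single concentration of compound; below 10 was considered active.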 Values without a mark were called inactive. Activity calls are given as the source filed them.

The test relates to M14 melanoma. The test is described as follows: NCI-60 one-dose screen, 48 h (100 = growth as untreated, 0 = no growth, -100 = all killed). As to conditions: 10 µM unless noted. Here is the method: Growth inhibition of the M14 human tumor cell line is measured as a screen for anti-cancer activity. Cells are grown in 96 well plates and exposed to the test compound for 48 hours. Compounds are tested at a single concentration, which is 10^-5 M for most compounds. The reported endpoint is percent growth (GI% or GIPRCNT), where numbers from 0 - 100% represent growth inhibition, and numbers from -100% - 0 represent cell death. For example, a value of 40 represents 60% growth inhibition. A value of 0 means no net growth occurred over the course of the experiment. A value of -40 indicates 40% of cells at the beginning of the experiment died by the end of the experiment. A value of -100 means all cells are dead at the end of the experiment.
NCI-60 Human Tumor Cell Lines Screen was performed using the standard one-dose NCI protocol, which is described in more detail at https://dtp.cancer.gov/discovery_development/nci-60/default.htm.
Compounds with GIPRCNT values below 10 were considered active. Activity score was based on GIPRCNT using the following formula: […]
Score is 0 for GIPRCNT values of 100 or above, 50 for GIPRCNT values of 0, and 100 for GIPRCNT values of -100.
Regarding `O=c1[nH]c(=O)n(Cl)c(=O)n1Cl`, the growth is 103% and 98.4%.
Take `COc1ccc2c(c1)c(-c1nc(-c3c[nH]c4ncccc34)cs1)cn2CCCCN1CCOCC1`: the growth was -53.5% (active).
On to `CCCCCCCCCCCCCCCC[N+](C)(C)Cc1ccccc1`, for which the growth is -45.6% (active) and -88.7% (active).
Take `Cc1ccc(S(=O)(=O)n2cc([C@@]3(O)C[C@H](CSC#N)OC3=O)c3ccccc32)cc1`: the growth was 66.2%.
In the case of `COc1ccc(O)c2c(=O)c3c(OC)cc4c(c3oc12)[C@@H]1C=CO[C@@H]1O4`, the growth was 67.4%.
Consider `C(=NC1CCCCC1)=NC1CCCCC1`, for which the growth is 115% and 87.1%.
Take `COc1cc(C2C3=C(CCCC3=O)N(CCO)c3cc4c(cc32)CCC4)cc(OC)c1OC` (stereo not given): the growth was 98%.
Consider `Oc1ccc(O)c(Cl)c1`, for which the growth is 95.7% and 104%.
For `CN(C)c1ccc([N+](=O)[O-])c([N+](=O)[O-])c1` the value was 99.4% and 93.7%; for `COc1ccc(N)cc1N`, 111%; for `Nc1nc(=S)nc(N)[nH]1`, 89.5%.
In the case of `O=C(Cc1ccccc1)c1ccccc1`, the growth was 107%.
For `CCN(CC)CCn1c(=O)n(C)c2ccccc21` the value was 108%; for `N#CC(C#N)=Cc1cccc(F)c1`, 107%.
For `CN1CCC2(CC1)C(C#N)C(=O)NC(=O)C2C#N` (stereo not given) the value was 107%; for `Cc1ccc(P(=O)(O)O)cc1`, 104%; for `Cc1nnc([S-])o1.[Au+].c1ccc([PH+](c2ccccc2)c2ccccc2)cc1`, 31.8%.
On to `COCC1OC2OC3C(COC)OC(OC4C(COC)OC(OC5C(COC)OC(OC6C(COC)OC(OC7C(COC)OC(OC8C(COC)OC(OC1C(O)C2O)C(O)C8O)C(O)C7O)C(O)C6O)C(O)C5O)C(O)C4O)C(O)C3O` (stereo not given) (tested in a mixture with another compound), for which the growth was 105%.
For `O=C(O)c1ccc(=O)[nH]c1`, the growth is 102% and 95.8%.
As to `Cc1cc[c-]cc1.Fc1c[c-]c(-c2ccccn2)c(F)c1.N#CCC[PH+](CCC#N)c1ccccc1.[Pt+2]`, the growth was 21.9%.
For `COc1cc(/C=C\[N+](=O)[O-])ccc1OCc1ccccc1` the value was 15.5%; for `CNC(=O)O/N=C(\SC)C(=O)N(C)C`, 102%.
In the case of `O=C(O)c1cc([N+](=O)[O-])cc([N+](=O)[O-])c1`, the growth is 95.9%.
On to `CCCCOC(N)=O`, for which the growth is 97.5%.
As for `O=P(O)(Nc1ccccc1)Nc1ccccc1`, the growth is 88.4%.
For `O=c1c2ccccc2nc(-c2ccccc2Cl)n1-c1nnc(C(F)(F)F)s1` the value was 35.1%; for `COc1cc(-c2ccc(N)c(OC)c2)ccc1N`, 113%; for `C/C=C(/C)C(=O)O[C@H]1CC[C@@]2(C)[C@@H]3CC[C@H]4[C@]5(O)C[C@H](O)[C@@]6(O)[C@@H](CN7C[C@@H](C)CC[C@H]7[C@@]6(C)O)[C@]5(O)C[C@@]42O[C@@]13O`, 102%.
Regarding `CO[C@H]1[C@H](O[C@@H]2C[C@@H]3C/C=C/C(=O)O[C@@H](CO)C[C@H](O)[C@@H]4C[C@H](C)[C@H](C/C=C\C=C\[C@H](C)C[C@H](C2)O3)O4)O[C@@H](C)[C@H](O)[C@H]1O`, the growth is 74.7%.
Regarding `CCCn1cc2c3c(cccc31)[C@H]1C[C@@H](C)CN(C)[C@@H]1C2`, the growth is 89.3%.
As to `Nc1ccc(S(=O)(=O)F)cc1`, the growth was 107%.
Take `CCOC(=O)c1ccccc1C(=O)OCC`: the growth was 103%.
`O=C1C=C(N2CC2)c2ccccc2C1=O`: the growth was 63.6%.
As for `CN(C)c1ccc(C=C2C(=O)NC(=O)NC2=O)cc1`, the growth is 86.5%.
Regarding `C[C@]12CCc3sc(Nc4ccc(F)cc4)nc3C1=CC[C@@H]1[C@@H]2CC[C@]2(C)C(=O)CC[C@@H]12`, the growth was 90%.
In the case of `O=C(O)C(F)F`, the growth is 107%.
Regarding `C#COc1cccc(Nc2ncnc3cc(NC(=O)CF)ccc23)c1`, the growth was 18.7% [6.25 µM].
Regarding `O=C1NC(=O)C(=C/C=C/c2ccccc2)C(=O)N1`, the growth was -20.5% (active).
For `COc1ccc(C(C#N)C(C)=O)cc1` (stereo not given), the growth was 101%.
For `Cc1c2ccncc2c(C)c2c1[nH]c1ccccc12`, the growth was -89.9% (active).
